The nature of experiment [1]: Viability qHTS for spleen associated tyrosine kinase inhibitor (SYKi) drug resistant MV4-11 cells (AID 1963824). Note: nearly all actives have a fitted effect of over 35% in size. To be noted: SYKi-resistant MV4-11 viability, CellTiter-Glo, 72 h; series mostly up to 45 µM. Put shortly:
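CellTiter-Glo luminescence, read 10 min after reagent addition, reports viability after a 72 hr compound exposure. Cells are an MV4-11 line made resistant to SYK inhibition, seeded at 500 per well onto compound-containing plates.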
(In general: qHTS replaces the single test concentration by a dilution series.)

The nature of experiment [2]: Quantitative highthroughput screen to assess conditional lethalithy of NOMO1 cells grown in RPMI1640 with untreated serum (RPMI+s) (AID 1963876).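 For Viability: 100% = DMSO wells and 0% = empty wells without cells.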 Note: nearly all actives have a fitted effect of over 35% in size. To be noted: NOMO1 AML cells in RPMI+serum, CellTiter-Glo viability, 48 h; series mostly up to 45.8 µM. Put shortly: (§1)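 Each medium arm—HPLM with 10% dialyzed FBS, or RPMI1640 with 5 mM glucose and 10% untreated or dialyzed FBS—was screened against an 11-point, 3-fold compound titration for 48 h at 37 °C, with CellTiter-Glo luminescence as endpoint.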
A general note: Cellular ATP, detected with luciferase, serves as a proxy for viable cell number.

The nature of experiment [3]: Quantitative highthroughput screen to assess conditional lethalithy of NOMO1 cells grown in RPMI1640 with dialyzed fetal bovine serum (RPMI+ds) (AID 1963877).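 For Viability: 100% = DMSO control wells and 0% = empty wells.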 Note: nearly all actives have a fitted effect of over 30% in size. As to conditions: NOMO1 in RPMI+dialyzed FBS viability, ATP luminescence, 48 h; series mostly up to 45.8 µM. Put shortly: as §1
Experiment [4] is described as follows: Quantitative highthroughput screen to assess conditional lethalithy of NOMO1 cells grown in Human Plasma-Like Medium with dialyzed fetal bovine serum (HPLM+ds) (AID 1963878).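 For Viability: 100% = DMSO wells and 0% = empty wells on each plate.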 Note: nearly all actives have a fitted effect of over 35% in size. As to conditions: NOMO1 AML cells in HPLM+ds, CellTiter-Glo viability, 48 h; series mostly up to 45.8 µM. Put shortly: as §1
A short description of experiment [5]: Quantitative highthroughput screen to assess conditional lethalithy of P12 Ichikawa cells grown in Human Plasma-Like Medium with dialyzed fetal bovine serum (HPLM+ds) (AID 1963879). Note: nearly all actives have a fitted effect of over 35% in size. As to conditions: ATP luminescence, 48 h; Potency: viability; series mostly up to 45.8 µM. Put shortly: as §1
Experiment [6] is described as follows: Quantitative highthroughput screen to assess conditional lethalithy of P12 Ichikawa cells grown in RPMI1640 with dialyzed fetal bovine serum (RPMI+ds) (AID 1963880).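 For Viability: 100% = DMSO wells and 0% = empty wells on each plate.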 Note: nearly all actives have a fitted effect of over 35% in size. As to conditions: ATP luminescence, 48 h; Potency: P12-Ichikawa viability; series mostly up to 45.8 µM. Put shortly: as §1
Experiment [7] is described as follows: Quantitative highthroughput screen to assess conditional lethalithy of P12 Ichikawa cells grown in RPMI1640 with untreated serum (RPMI+s) (AID 1963881).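 For Viability: 100% = DMSO wells and 0% = empty wells without cells.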 Note: nearly all actives have a fitted effect of over 35% in size. To be noted: ATP luminescence, 48 h; Potency: viability; series mostly up to 45.8 µM. The method in brief:
as §1

The nature of experiment [8]: Quantitative highthroughput screen to assess conditional lethalithy of SEM cells grown in Human Plasma-Like Medium with dialyzed fetal bovine serum (HPLM+ds) (AID 1963882). Note: nearly all actives have a fitted effect of over 35% in size. As to conditions: SEM B-ALL cells in HPLM+ds, CellTiter-Glo viability, 48 h; series mostly up to 45.8 µM. The method in brief: as §1
Experiment [9] in a line: Quantitative highthroughput screen to assess conditional lethalithy of SEM cells grown in RPMI1640 with unreated serum (RPMI+s) (AID 1963883).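 For Viability: 100% = DMSO wells and 0% = empty wells without cells.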 Note: nearly all actives have a fitted effect of over 35% in size. To be noted: SEM B-ALL cells, CellTiter-Glo viability, 48 h; series mostly up to 45.8 µM. The method in brief: as §1
Experiment [10] can be described thus: Quantitative highthroughput screen to assess conditional lethalithy of SEM cells grown in RPMI1640 with dialyzed fetal bovine serum (RPMI+ds) (AID 1963884).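 For Viability: 100% = DMSO control wells and 0% = empty wells without cells.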 Note: nearly all actives have a fitted effect of over 35% in size. As to conditions: SEM B-ALL cells, RPMI+dialyzed FBS, CellTiter-Glo viability, 48 h; series mostly up to 45.8 µM. Put shortly: as §1
Experiment [11] can be described thus: Cellular viability qHTS for adrenocortical cancer (ACC) cell line SW-13 (AID 1963989).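 For activity (max response): cells grown in serum-free medium with ITS supplement; % is set by controls: 0 for no effect and ±100 for the full control effect.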 Note: nearly all actives have a fitted effect of over 65% in size. As to conditions: SW-13 ACC cells viability, CellTiter-Glo, 48 h; activity (max response): active compounds read low. Put shortly:
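IC50 and maximal-response values come from four-parameter logistic fits of titration data. SW-13 cells in serum-free medium received compounds (up to 46 uM final) for 48 h before CellTiter-Glo luminescence.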

The nature of experiment [12]: Cellular viability qHTS for adrenocortical cancer (ACC) cell line NCI-H295R (AID 1963990). Note: nearly all actives have a fitted effect of over 60% in size. As to conditions: CellTiter-Glo ATP luminescence, 48 h; series mostly up to 46.1 µM. The method in brief:
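Adrenocortical carcinoma cells, suspended at 300 000 cells/mL in serum-free DMEM plus ITS, rested overnight before pin transfer of compound. After two days' incubation, ATP-dependent luminescence was recorded and curve-fitted.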

Where “and” joins values, the source holds several entries; their conditions need not be identical. Identical values can stand only once. Inconclusive results are not listed. A number with no mark means an inactive call. Calls of active or inactive are those of the source. Calls come from the whole dose curve; as a rule, active = well fitted curve in the direction sought with a large enough effect; inconclusive = small, poorly fitted or top-dose-only effect, or another doubt; inactive = no such curve, though single readings can be large; an effect the other way counts as inactive or inconclusive.
Potency is the fitted concentration of half-maximal effect.

Regarding `NS(=O)(=O)c1cc2c(cc1Cl)NC=NS2(=O)=O`, the Potency entry in experiment [1], in [2], in [3], in experiment [4], in [5] and in experiment [6] was “inactive” each time. Also, the Potency entry in experiment [7], in experiment [8], in [9], in experiment [10] and in experiment [12] was “inactive” in each case. Further, the activity (max response) in [11] is 2.09% and 0.632%.
As to `CNc1nc(Nc2ccc(C(=O)N3CCOCC3)cc2OC)ncc1Cl`, in experiment [1], the Potency is 5800 nM (active). For the same compound, the Potency result in [2], in experiment [3], in experiment [4], in experiment [5], in experiment [6] and in experiment [7] was “inactive” in each case. The Potency result in [12] is “inactive”. The activity (max response) in experiment [11] was -6.87%.
Consider `Nc1ccc(S(N)(=O)=O)cc1`, for which the Potency result in experiment [1], in experiment [2], in [3], in experiment [4], in [5] and in [6] was “inactive” in each case. The Potency result in experiment [7], in [8], in experiment [9], in experiment [10] and in experiment [12] was “inactive” in each case. In addition, in experiment [11], the activity (max response) was 16.5% and -23.7%.
For `O=C(O)CCc1ccc(NCc2cccc(Oc3ccccc3)c2)cc1`, in [1], the Potency was 16400 nM (active). Further, the Potency entry in experiment [2], in [3], in experiment [4], in [5], in experiment [6] and in experiment [7] was “inactive” in each case. For the same compound, the Potency result in [9] was “inactive”. Moreover, the activity (max response) in experiment [11] is -8.89%.
Regarding `CC[C@@]1(O)C(=O)OCc2c1cc1n(c2=O)Cc2cc3cc(O)ccc3nc2-1`, the Potency is 18.6 nM (active) in experiment [1]; 118 nM (active) in [2]; 148 nM (active) in experiment [3]; 83.3 nM (active) in experiment [4]; 33.2 nM (active) in experiment [5]; 29.6 nM (active) in [6]. The Potency in experiment [7] is 29.6 nM (active); in [8] it was 52.6 nM (active); in experiment [9], 41.8 nM (active); in experiment [10], 46.9 nM (active); in experiment [11], 224 nM (active); in [12], 1580 nM (active).
For the compound `O=C(Nc1cc(Cl)cc2c1[nH]c1cnccc12)c1cccnc1`, in experiment [1], the Potency is 3550 nM (active). Moreover, the Potency entry in experiment [2], in experiment [3], in experiment [4], in experiment [6], in experiment [7] and in experiment [8] was “inactive” each time. Further, the Potency entry in experiment [12] was “inactive”. For the same compound, the activity (max response) in experiment [11] is 7.23%.
In the case of `OCc1ccc(-c2nn(Cc3ccccc3)c3ccccc23)o1`, the Potency in experiment [1] is 4680 nM (active); in experiment [2], 13200 nM (active); in [3] it was 16600 nM (active); in experiment [4] it was 16600 nM (active). Further, the Potency entry in experiment [5] is “inactive”. In addition, the activity (max response) in [11] was -19%.
